# Assay results reported in PubChem BioAssay (NCATS).
# Inconclusive results are not listed. A call without a number means that no potency is given here. Activity calls are given as the source filed them. The call rests on the fitted dose curve; in most records, active means well fitted inhibition curve with a large enough effect; inconclusive means small, poorly fitted or top-dose-only effect; inactive means flat fitted curve, though single readings scatter.
# Tests used:
# Experiment in all cases: qHTS profiling for inhibitors of Plasmodium falciparum proliferation (AID 504749); further: nearly all actives have a fitted effect of over 60% in size
# Settings in all cases: P. falciparum in erythrocytes, SYBR Green DNA, 72 h; series mostly up to 28.7 µM
# CP237 = system: CP237
# In short: (§1)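 Quantitative HTS: compounds pinned into medium, infected erythrocytes added (0.3% parasitemia, 2.5% hematocrit), 72 h culture at 37 C under 5% CO2. Saponin/Triton lysis with SYBR Green I, overnight RT, then fluorescence read.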
# CP238 = system: CP238
# In short: as §1
# CP247 = system: CP247
# In short: as §1
# CP250 = system: CP250
# In short: as §1
# CP252 = system: CP252
# In short: as §1
# CP256 = system: CP256
# In short: as §1
# CP262 = system: CP262
# In short: as §1
# CP265 = system: CP265
# In short: as §1
# CP266 = system: CP266
# In short: as §1
# CP260 = system: CP260
# In short: as §1
# Potency means the concentration at half of the fitted maximal effect.
Compound,Potency (CP237),Potency (CP238),Potency (CP247),Potency (CP250),outcome (CP252),outcome (CP256),outcome (CP262),Potency (CP265),outcome (CP266),Potency (CP260)
CCN(CC)CCc1nc(-c2ccccc2)no1,inactive,inactive,inactive,inactive,inactive,inactive,inactive,inactive,inactive,–
CC(C)CCCC(C)CCCC(C)CCCCC(C)CCCC(C)CCCC(C)C (stereo not given),inactive,inactive,inactive,inactive,inactive,inactive,inactive,inactive,inactive,inactive
CC[N+](CC)(CC(=O)Nc1c(C)cccc1C)Cc1ccccc1,inactive,inactive,inactive,inactive,inactive,inactive,–,inactive,inactive,inactive
Nc1ccncc1N,inactive,inactive,inactive,inactive,inactive,inactive,inactive,inactive,inactive,inactive
Cc1cc(O)cc(C)c1Cl,inactive,inactive,inactive,inactive,inactive,inactive,inactive,11200 nM (active),inactive,–
C=CCSCC1Nc2cc(Cl)c(S(N)(=O)=O)cc2S(=O)(=O)N1 (stereo not given),inactive,inactive,inactive,inactive,inactive,inactive,inactive,inactive,inactive,–
Cc1ncc(CO)c(CN)c1O,inactive,inactive,inactive,inactive,inactive,inactive,–,inactive,inactive,inactive
CCOc1ccc(C(=O)OCCN(CC)CC)cc1,inactive,inactive,inactive,inactive,inactive,inactive,–,inactive,inactive,inactive
CCCC(O)C(CC)CO (stereo not given),inactive,inactive,inactive,inactive,inactive,inactive,inactive,inactive,inactive,inactive
O=S1(=O)OC(c2ccc(O)cc2)(c2ccc(O)cc2)c2ccccc21,inactive,inactive,inactive,inactive,inactive,inactive,inactive,inactive,inactive,inactive
CC(C)CCOC(=O)c1ccc(N(C)C)cc1,inactive,inactive,inactive,inactive,inactive,inactive,inactive,inactive,inactive,inactive
CC(O)CCCCn1c(=O)c2c(ncn2C)n(C)c1=O (stereo not given),inactive,inactive,inactive,inactive,inactive,inactive,inactive,inactive,inactive,inactive
O[C@@H]1CO[C@H]2[C@@H]1OC[C@@H]2O,inactive,inactive,inactive,inactive,inactive,inactive,inactive,inactive,inactive,inactive
NS(=O)(=O)c1ccc(C(=O)O)cc1,inactive,inactive,inactive,inactive,inactive,inactive,–,inactive,inactive,inactive
c1ccc2[nH]ccc2c1,inactive,inactive,inactive,inactive,inactive,inactive,inactive,inactive,inactive,inactive
CC(=O)Nc1cccc(O)c1,inactive,inactive,inactive,inactive,inactive,inactive,inactive,inactive,inactive,inactive
O=C(O)c1ccccc1C(=O)Nc1ccc(S(=O)(=O)Nc2nccs2)cc1,inactive,inactive,inactive,inactive,inactive,inactive,inactive,inactive,inactive,–
O=C(c1ccccc1)C(O)c1ccccc1 (stereo not given),inactive,inactive,–,–,inactive,inactive,inactive,inactive,inactive,inactive
CCCNC(C)(C)COC(=O)c1ccccc1,–,inactive,inactive,inactive,inactive,inactive,inactive,inactive,inactive,inactive
Cc1cc(C)c(NC(=O)CN(CC(=O)O)CC(=O)O)c(C)c1Br,inactive,–,–,–,–,–,inactive,–,inactive,inactive
COc1ccc(O)cc1,inactive,inactive,–,inactive,inactive,inactive,inactive,inactive,inactive,inactive
CC(CN(C)C)C(C)(O)Cc1ccc(Cl)cc1 (stereo not given),2510 nM (active),–,inactive,–,inactive,–,inactive,–,inactive,–
CC(=O)OC[C@H]1O[C@@](COC(C)=O)(O[C@H]2O[C@H](COC(C)=O)[C@@H](OC(C)=O)[C@H](OC(C)=O)[C@H]2OC(C)=O)[C@@H](OC(C)=O)[C@@H]1OC(C)=O,inactive,–,–,–,–,–,inactive,inactive,inactive,inactive
CCN1CC(CCN2CCOCC2)C(c2ccccc2)(c2ccccc2)C1=O (stereo not given),–,inactive,inactive,inactive,inactive,inactive,inactive,–,inactive,inactive
CC(C)c1cc2c(cc1S(=O)(=O)O)[C@@]1(C)CCC[C@@](C)(C(=O)O)[C@@H]1CC2,inactive,inactive,–,inactive,inactive,inactive,inactive,inactive,inactive,inactive
NC(=O)c1ccc([N+](=O)[O-])cc1Cl,inactive,inactive,inactive,inactive,inactive,inactive,inactive,–,inactive,–

Compound,Potency (CP237),Potency (CP238),Potency (CP247),Potency (CP250),outcome (CP252),outcome (CP256),outcome (CP262),Potency (CP265),outcome (CP266),Potency (CP260)
Cc1cc(-n2nc3ccc(Cl)cc3n2)c(O)c(C(C)(C)C)c1,inactive,–,–,–,–,–,inactive,–,inactive,inactive
Cc1[nH]c(C)c(Cl)c(=O)c1Cl,8910 nM (active),inactive,inactive,–,inactive,–,–,inactive,inactive,8910 nM (active)
NC(=O)CCCCC1CCSS1 (stereo not given),–,inactive,inactive,inactive,inactive,inactive,inactive,inactive,inactive,–
CC(=O)N[C@@H](Cc1ccc(O)cc1)C(=O)O,inactive,inactive,inactive,inactive,inactive,–,inactive,inactive,inactive,inactive
CC(=O)Nc1ccc(OCCOCCOc2ccc(NC(C)=O)cc2)cc1,inactive,inactive,–,inactive,inactive,inactive,inactive,inactive,inactive,inactive
C[C@H]1COc2c(C3(N)CC3)c(F)cc3c(=O)c(C(=O)O)cn1c23,inactive,inactive,–,inactive,inactive,inactive,inactive,inactive,inactive,–
COC(=O)c1ccccc1C(=O)c1ccc(OCCN2CCCCC2)cc1,–,inactive,inactive,inactive,inactive,inactive,inactive,inactive,inactive,inactive
O=C1C(c2[nH]c3ccccc3c2O)=Nc2ccccc21,–,inactive,–,–,inactive,inactive,inactive,inactive,inactive,inactive
Cc1cc(NC(=O)C2=C(O)c3ccccc3S(=O)(=O)N2C)no1,inactive,inactive,–,inactive,inactive,inactive,inactive,inactive,inactive,inactive
Cc1c(N(C)C)c(=O)n(-c2ccccc2)n1C,inactive,inactive,inactive,inactive,inactive,inactive,inactive,inactive,inactive,–
O=C1c2ccccc2C(=O)C1c1ccc(Br)cc1,inactive,inactive,inactive,inactive,inactive,–,inactive,–,inactive,–
CN(C/C=C/C#CC(C)(C)C)Cc1cccc2ccccc12,–,inactive,inactive,inactive,inactive,inactive,inactive,inactive,inactive,inactive
Cc1cc(OI)c(C(C)C)cc1-c1cc(C(C)C)c(OI)cc1C,inactive,–,–,inactive,–,inactive,inactive,–,inactive,–
CC[N+](C)(CC)CCOC(=O)C1c2ccccc2Oc2ccccc21,inactive,–,inactive,–,inactive,–,inactive,inactive,inactive,–
CCOC(N)=O,inactive,inactive,inactive,inactive,inactive,inactive,inactive,inactive,inactive,–
CN1C[C@@H]2C[C@H]1CN2c1cc2c(cc1F)c(=O)c(C(=O)O)cn2C1CC1,–,–,inactive,inactive,–,–,–,–,–,–
CCCCCC(C)N (stereo not given),–,inactive,inactive,inactive,–,inactive,inactive,inactive,inactive,10000 nM (active)
CCCCCCCCCCOc1cc2c(=O)c(C(=O)OCC)c[nH]c2cc1OCC,3.5 nM (active),2.8 nM (active),0.3 nM (active),0.0708 nM (active),–,–,–,–,–,3.5 nM (active)
O=c1[nH]c(=O)c2ccccc2o1,inactive,inactive,–,inactive,inactive,inactive,inactive,inactive,inactive,inactive
NCc1ccc(S(N)(=O)=O)cc1,inactive,inactive,inactive,inactive,inactive,inactive,inactive,–,inactive,–
Nc1ncnc(Nc2ccccc2)n1,inactive,inactive,inactive,–,inactive,inactive,–,inactive,inactive,inactive
CC1CCN(CCCC(=O)c2ccc(F)cc2)CC1,–,inactive,inactive,inactive,inactive,inactive,–,inactive,inactive,inactive
CCN(CC)C(=O)c1cccc(C)c1,inactive,inactive,inactive,inactive,inactive,inactive,inactive,inactive,inactive,–
COc1ccc(C(=O)N2CCN(CC(=O)N3CCOCC3)CC2)cc1,inactive,inactive,inactive,–,inactive,inactive,inactive,inactive,inactive,inactive
CC(=O)N(CC(O)CO)c1c(I)c(C(=O)NCC(O)CO)c(I)c(C(=O)NCC(O)CO)c1I (stereo not given),inactive,inactive,inactive,inactive,inactive,inactive,inactive,–,inactive,–
COc1cc(C(=O)NCCCCCC(=O)O)cc(OC)c1OC,inactive,inactive,inactive,inactive,inactive,inactive,inactive,inactive,inactive,–
